These results are taken from PubChem BioAssay (NCATS).

Records with an inconclusive call do not appear. Calls of active or inactive are those of the source. Unless noted, the call rests on the fitted dose curve; in most records, active means well fitted cell-killing curve with a large enough effect; inconclusive means small, poorly fitted or top-dose-only effect; inactive means flat fitted curve, though single readings scatter.

A short description of assay [1]: Cell Viability - LYMP2-021 (AID 974).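 Further: compound exposure lasts 24 hours at 37 °C; on the % scale 0 is the no-effect control and ±100 the full control effect; nearly all actives have a fitted effect of over 55% in size.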 The method in brief: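 Loss of cellular ATP, measured with a luciferase-based CellTiter-Glo readout, serves as the toxicity signal in human lymphoblastoid cells treated for 24 hours at 37 C. Potency is reported as AC50 from a standard Hill model.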
Assay [2] can be described thus: Cell Viability - LYMP2-023 (AID 975).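 Further: series mostly up to about 92 µM; plate controls were DMSO only for no effect and 92 µM tetraoctylammonium bromide control for full effect; nearly all actives have a fitted effect of over 55% in size.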 In outline:
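Steps: seed 2500 human lymphoblastoid cells per well, incubate 5 hr at 37 C, add compound for 24 hr at 37 C, add CellTiter-Glo, hold 30 min at room temperature, read luminescence. AC50 derived by Hill modelling.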

Assay [3] in a line: Cell Viability - LYMP2-025 (AID 976).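 Further: series mostly up to about 92 µM; plate controls were DMSO only for no effect and tetraoctylammonium bromide control for full effect.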 The method in brief: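 Acute cytotoxicity is scored as a concentration-dependent fall in intracellular ATP, measured by luciferase luminescence, in human lymphoblastoid LYMP2-025 cells exposed to compound for 24 hours at 37 C. AC50 values come from standard Hill fits.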
A short description of assay [4]: Cell Viability - LYMP2-002 (AID 977).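 Further: series mostly up to about 92 µM; compound exposure lasted 24 h at 37 °C; plate controls were DMSO only for no effect and 92 µM tetraoctylammonium bromide for full effect.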 The method in brief: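 Human lymphoblastoid cells, 2500/well, complete medium; 5 h 37 C settle; compound 24 h 37 C; CellTiter-Glo, 30 min RT; luminescence. Decrease in ATP = cytotoxicity; AC50 via Hill equation.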
A short description of assay [5]: Cell Viability - LYMP2-006 (AID 978). Further: series mostly up to about 92 µM; on the % scale 0 is the no-effect control and ±100 the full control effect; nearly all actives have a fitted effect of over 60% in size. In outline: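 Concentration-dependent loss of intracellular ATP in a human lymphoblastoid line after 24 hr treatment at 37 C was measured by CellTiter-Glo luminescence, with AC50 values obtained from standard Hill-equation modelling.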
Assay [6] can be described thus: Cell Viability - LYMP2-007 (AID 979).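 Further: cells exposed to compound for 24 h before reading; 0% = DMSO only and the negative end = 92 µM tetraoctylammonium bromide; nearly all actives have a fitted effect of over 60% in size.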 In outline:
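Cells are seeded at 2500 per well and rested 5 hr. Compounds are then added over a concentration series for 24 hr at 37 C. CellTiter-Glo is added for 30 min at room temperature before luminescence reading.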

Assay [7] is described as follows: Cell Viability - LYMP2-008 (AID 980). Further: on the % scale 0 is the no-effect control and ±100 the full control effect; nearly all actives have a fitted effect of over 60% in size. The method in brief:
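Cells seeded at 2500/well and rested 5 hr at 37 C; compounds added over a concentration range and incubated 24 hr at 37 C; CellTiter-Glo added, 30 min at room temperature; luminescence read and AC50 fitted with Hill model.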

A short description of assay [8]: Cell Viability - LYMP2-010 (AID 981). Further: on the % scale 0 is the no-effect control and ±100 the full control effect; nearly all actives have a fitted effect of over 55% in size. In outline: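 Steps: seed 2500 LYMP2-010 cells per well; incubate 5 hr at 37 C; add compound; incubate 24 hr at 37 C; add CellTiter-Glo, wait 30 min at room temperature; read luminescence. Concentration-response fitted to Hill equation for AC50.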
Assay [9] can be described thus: Cell Viability - LYMP2-012 (AID 982).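 Further: cellular ATP by luciferase luminescence where a drop means cytotoxicity; cells exposed to compound for one day before reading; 0% = DMSO only and full loss = 92 µM tetraoctylammonium bromide; nearly all actives have a fitted effect of over 55% in size.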
Assay [10] is described as follows: Cell Viability - LYMP2-014 (AID 983).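 Further: series mostly up to about 92 µM; plate controls were DMSO only for no effect and 92 µM tetraoctylammonium bromide for full effect; nearly all actives have a fitted effect of over 50% in size.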 In outline: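 Cells are plated at 2500/well and left 5 hr at 37 C. Compounds are added across a concentration range and incubated 24 hr at 37 C in complete medium. CellTiter-Glo is added, and luminescence is read after 30 min at room temperature.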
Assay [11] can be described thus: Cell Viability - LYMP2-016 (AID 984). In outline:
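Acute toxicity in a Coriell human lymphoblastoid line is scored as loss of intracellular ATP over 24 h of treatment in complete medium. CellTiter-Glo signal is fitted across concentrations with the Hill equation to give AC50.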

Assay [12] is described as follows: Cell Viability - LYMP2-018 (AID 985).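 Further: compound exposure lasted 24 hr at 37 °C; plate controls were DMSO only for no effect and tetraoctylammonium bromide at 92 µM for full effect; nearly all actives have a fitted effect of over 50% in size.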 The method in brief:
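Seed 2500 lymphoblastoid cells per well, incubate 5 hr at 37 C, add compound and incubate 24 hr at 37 C, add CellTiter-Glo, wait 30 min at room temperature, then read luminescence.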

The nature of assay [13]: Cell Viability - LYMP2-020 (AID 986). In outline: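 Seed 2500 cells per well and incubate 5 hr at 37 C. Add compounds at a concentration series and incubate 24 hr at 37 C. Add CellTiter-Glo, wait 30 min at RT, read luminescence, and fit a Hill curve for AC50.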
Assay [14] in a line: Cell Viability - LYMP2-022 (AID 987). The method in brief: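 Cells were seeded at 2500 per well, rested 5 hr at 37 C, and treated with titrated compounds for 24 hr at 37 C. Cellular ATP was then quantified by luciferase luminescence, and AC50 values were derived from Hill-modelled concentration-response curves.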
Assay [15] can be described thus: Cell Viability - LYMP2-024 (AID 988).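 Further: plate controls were DMSO only for no effect and 92 µM tetraoctylammonium bromide for full effect; nearly all actives have a fitted effect of over 60% in size.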 In outline: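 qHTS cytotoxicity, human lymphoblastoid line, complete medium; 24 h cpd treatment, 37 C; CellTiter-Glo ATP luminescence readout; tetraoctylammonium bromide positive control; AC50 via Hill fit.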
The nature of assay [16]: Cell Viability - LYMP2-026 (AID 989). Further: on the % scale 0 is the no-effect control and ±100 the full control effect; nearly all actives have a fitted effect of over 50% in size. The method in brief:
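Cells are seeded at 2500 per well and held 5 hr at 37 C. Compounds are added in concentration series for 24 hr, then CellTiter-Glo reagent is applied and luminescence read.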

A short description of assay [17]: Cell Viability - LYMP1-002 - Assay at 24 hr (AID 993). Further: on the % scale 0 is the no-effect control and ±100 the full control effect. In outline: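 Acute toxicity is measured as concentration-dependent loss of cellular ATP in a human lymphoblastoid line (Coriell LYMP1-002) after 24 h treatment in complete medium. ATP is quantified by luciferase luminescence and AC50 derived by Hill modelling.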
Assay [18] can be described thus: Cell Viability - LYMP1-002 - Assay at 40 hr (AID 994). In outline:
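Cells are plated at 2500 per well and rested 5 hr at 37 C. Compounds are added and incubated 40 hr at 37 C. CellTiter-Glo reagent is added for 30 min at room temperature before luminescence is read.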

Assay [19] can be described thus: qHTS assay for small molecule antagonists of peroxisome proliferator-activated receptor delta signaling (AID 588535; active means well fitted inhibition curve with a large enough effect in the signal ratio, with a control signal flat, not every such curve was filed as active; the % refers to the signal ratio;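 on max response: cells co-treated with a PPAR-delta agonist as stimulator during compound exposure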). The settings on record: HEK293T PPARd-UAS-bla, beta-lactamase FRET ratio, 18 h; 460 nm channel. The method in brief:
(§1)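 Fluorescence from CCF4-loaded GeneBLAzer PPAR-delta-UAS-bla HEK293T cells (2 hrs RT loading) quantified reporter inhibition after an 18 hr, 37 C compound exposure across a titration.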
A general note: qHTS replaces the single test concentration by a dilution series.

Assay [20] deals with Peroxisome proliferator-activated receptor delta (Homo sapiens) (UniProt Q03181). The description is as above. The method in brief: as §1
Peroxisome proliferator-activated receptor delta (Homo sapiens), sequence (Q03181 whole entry, looked up): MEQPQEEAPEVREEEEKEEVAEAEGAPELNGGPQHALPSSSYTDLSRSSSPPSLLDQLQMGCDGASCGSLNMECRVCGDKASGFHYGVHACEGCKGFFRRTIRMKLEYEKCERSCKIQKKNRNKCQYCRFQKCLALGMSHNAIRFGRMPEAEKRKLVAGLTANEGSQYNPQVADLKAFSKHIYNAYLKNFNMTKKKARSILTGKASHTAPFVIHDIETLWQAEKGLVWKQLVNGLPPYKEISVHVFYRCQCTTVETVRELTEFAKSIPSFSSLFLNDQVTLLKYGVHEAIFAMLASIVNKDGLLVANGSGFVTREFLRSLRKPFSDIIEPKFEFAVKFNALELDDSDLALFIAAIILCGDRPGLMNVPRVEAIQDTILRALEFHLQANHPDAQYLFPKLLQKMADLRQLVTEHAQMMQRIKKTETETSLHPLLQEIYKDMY

Regarding `CO[C@H]1/C=C/O[C@@]2(C)Oc3c(C)c(O)c4c(O)c(c(/C=N/N5CCN(C)CC5)c(O)c4c3C2=O)NC(=O)/C(C)=C\C=C\[C@H](C)[C@H](O)[C@@H](C)[C@@H](O)[C@@H](C)[C@H](OC(C)=O)[C@@H]1C`, the compound was called inactive in assay [1], in [2], in [3], in [4], in assay [5] and in assay [6]. The compound was classed as inactive in assay [7], in assay [8], in assay [9], in assay [10], in [11] and in assay [12]. Also, the call in assay [13], in [14], in assay [15], in assay [16], in assay [17] and in assay [18] was inactive. For the same compound, the compound was classed as inactive in assay [20]. In addition, the max response in assay [19] turned out to be 91.2%.
